A short description of assay [1]: CEETOX_H295R_11DCORT: CeeTox H295R High-throughput Steroidogenesis Assay for 11-Deoxycortisol (11DCORT) (AID 2283432; active means hit-call score of the fitted dose curve at least 0.9, where 1 is the maximum; inactive means score below 0.9). Conditions: actives raise or lower the signal. The method, boiled down: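 Human adrenal H295R cells were prestimulated with 10 uM forskolin for 48 h, then exposed to test chemical (0.1% DMSO final) for 48 h. Medium 11-deoxycortisol was quantified by MTBE extraction and HPLC-MS/MS; bidirectional fitting relative to DMSO.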

Assay [2] can be described thus: CEETOX_H295R_OHPREG: CeeTox H295R High-throughput Steroidogenesis Assay for OH-Pregnenolone (OHPREG) (AID 2283434; active means hit-call score of the fitted dose curve at least 0.9, where 1 is the maximum; inactive means score below 0.9). Conditions: actives raise or lower the signal. The method, boiled down: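 Human adrenal H295R cells were prestimulated 48 h with 10 uM forskolin, then exposed 48 h to chemical in 0.1% DMSO. Medium 17alpha-hydroxypregnenolone was quantified by HPLC-MS/MS after MTBE extraction; bidirectional fitting versus DMSO baseline.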

Assay [3] in a line: CEETOX_H295R_ANDR: CeeTox H295R High-throughput Steroidogenesis Assay for Androstenedione (ANDR) (AID 2283436; active means hit-call score of the fitted dose curve at least 0.9, where 1 is the maximum; inactive means score below 0.9). Conditions: actives raise or lower the signal. The method, boiled down:
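H295R human adrenal cells (passages ≤10) were exposed to test chemicals for 48 h; androstenedione in medium was MTBE-extracted and quantified by HPLC-MS/MS against a 7-point standard curve. Bidirectional fitting used DMSO as baseline.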

Assay [4] in a line: CEETOX_H295R_CORTIC: CeeTox H295R High-throughput Steroidogenesis Assay for Corticosterone (CORTIC) (AID 2283437; active means hit-call score of the fitted dose curve at least 0.9, where 1 is the maximum; inactive means score below 0.9;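 further: corticosterone secreted into medium quantified by mass spectrometry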). The note with it: actives raise or lower the signal. Put shortly: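 H295R cells were prestimulated 48 h with 10 uM forskolin, then exposed 48 h to test chemical in 0.1% DMSO. Medium corticosterone was MTBE-extracted and quantified by HPLC-MS/MS; bidirectional fit versus DMSO baseline.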

Assay [5] in a line: CEETOX_H295R_CORTISOL: CeeTox H295R High-throughput Steroidogenesis Assay for Cortisol (AID 2283438; active means hit-call score of the fitted dose curve at least 0.9, where 1 is the maximum; inactive means score below 0.9;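 further: cortisol secreted into medium quantified by LC-MS/MS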). Conditions: actives raise or lower the signal. The method, boiled down: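 Forskolin 10 uM 48 h prestim → test cmpd in DMSO (0.1% final) 48 h → medium MTBE-extracted → LC-MS/MS cortisol vs 7-pt std curve. Gain/loss of signal fitted vs DMSO. MTT viability in same wells.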
A short description of assay [6]: CEETOX_H295R_DOC: CeeTox H295R High-throughput Steroidogenesis Assay for DOC (AID 2283439; active means hit-call score of the fitted dose curve at least 0.9, where 1 is the maximum; inactive means score below 0.9). Conditions: actives raise or lower the signal. Put shortly: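 Readout: 11-deoxycorticosterone in culture medium by reverse-phase C18 HPLC with ESI+ tandem MS after MTBE extraction. Cells: H295R, forskolin-primed (10 uM, 48 h), chemical-treated 48 h; DMSO 0.1% final. Activity fitted bidirectionally versus DMSO.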

Assay [7] can be described thus: CEETOX_H295R_ESTRADIOL: CeeTox H295R High-throughput Steroidogenesis Assay for Estradiol (AID 2283440; active means hit-call score of the fitted dose curve at least 0.9, where 1 is the maximum; inactive means score below 0.9;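 further: estradiol secreted into medium quantified by LC-MS/MS after dansyl derivatisation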). The note with it: actives raise or lower the signal. The method, boiled down:
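H295R, 48 h forskolin (10 uM) prestim → 48 h compound, 0.1% DMSO final. Estradiol in medium: MTBE extraction, dansyl chloride derivatization, LC-MS/MS. Fit bidirectional vs DMSO baseline; MTT viability in same wells.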

The nature of assay [8]: CEETOX_H295R_ESTRONE: CeeTox H295R High-throughput Steroidogenesis Assay for Estrone (AID 2283441; active means hit-call score of the fitted dose curve at least 0.9, where 1 is the maximum; inactive means score below 0.9;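 further: estrone secreted into medium measured by LC-MS/MS after dansyl derivatization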). The note with it: actives raise or lower the signal. Put shortly: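 H295R cells prestimulated 48 h with 10 uM forskolin, then exposed 48 h to chemicals in 0.1% DMSO final; estrone in medium extracted with MTBE, dansyl-derivatized, quantified by HPLC-MS/MS; bidirectional fitting versus DMSO, viability by MTT.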

Assay [9] in a line: CEETOX_H295R_TESTO: CeeTox H295R High-throughput Steroidogenesis Assay for Testosterone (TESTO) (AID 2283457; active means hit-call score of the fitted dose curve at least 0.9, where 1 is the maximum; inactive means score below 0.9). Conditions: actives raise or lower the signal. Put shortly:
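Readout: testosterone quantified by HPLC-MS/MS (C18, ESI positive) after MTBE liquid-liquid extraction of culture medium. Cells were H295R, 48 h chemical exposure per OECD 456 with modifications. Gain or loss of signal fitted relative to DMSO.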

Assay [10] is described as follows: ATG_XTT_Cytotoxicity: Cytotoxicity Assessment in the Attagene TRANS-FACTORIAL HepG2 Assay (AID 2283584).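 On AC50: cells exposed to compound for 24 h before reading; active means loss of viability signal versus DMSO baseline.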 Put shortly:
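XTT readout of cell number in transfected HepG2 cells, 24 h post-dosing; DMSO serves as negative control and baseline, with activity taken as loss of viability signal.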

The target in assay [11] is Peroxisome proliferator-activated receptor gamma (Homo sapiens) (UniProt P37231). Put plainly: OT_PPARg_PPARgSRC1_1440: Odyssey Thera (OT) 24-hour Protein-Complementation Assay for Peroxisome Proliferator-activated Receptor Gamma/ SRC-1 Co-activator (AID 2283388).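 Further: nuclear to cytoplasmic ratio of reconstituted Venus YFP fluorescence in fixed imaged cells.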 The method, boiled down: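 Readout: nuclear-to-cytoplasmic 488 nm fluorescence ratio, ≥350 cells per image, 8 images per well, after 24 h compound exposure of HEK293T expressing PPARg/SRC-1 split-YFP fusions. Activity fitted in positive direction against DMSO.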
Sequence of Peroxisome proliferator-activated receptor gamma (Homo sapiens) (P37231 whole entry, looked up, the tested form may be a part): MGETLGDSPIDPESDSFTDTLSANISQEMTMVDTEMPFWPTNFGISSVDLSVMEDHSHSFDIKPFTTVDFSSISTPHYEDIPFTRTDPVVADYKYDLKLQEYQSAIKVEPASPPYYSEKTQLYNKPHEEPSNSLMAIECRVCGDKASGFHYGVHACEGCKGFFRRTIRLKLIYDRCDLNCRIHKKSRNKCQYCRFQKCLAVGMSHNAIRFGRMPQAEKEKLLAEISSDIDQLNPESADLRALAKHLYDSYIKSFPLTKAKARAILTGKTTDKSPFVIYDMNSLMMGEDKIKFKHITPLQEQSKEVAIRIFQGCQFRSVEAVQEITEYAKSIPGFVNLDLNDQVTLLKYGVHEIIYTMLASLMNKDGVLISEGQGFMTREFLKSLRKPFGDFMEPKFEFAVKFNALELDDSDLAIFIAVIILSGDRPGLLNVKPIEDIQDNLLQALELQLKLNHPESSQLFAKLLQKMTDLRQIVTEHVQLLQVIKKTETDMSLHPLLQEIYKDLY

In assay [12] the target is Cellular tumor antigen p53 (Homo sapiens) (UniProt P04637). The assay can be described thus: TOX21_p53_BLA_p2_ratio: Tox21 HCT-116 p53 Agonism Beta-lactamase Assay, Ratio, Phase 2 (AID 2283592). Put shortly: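 In this cell-based reporter format, HCT116 cells were dosed with chemicals delivered from DMSO by 217-fold dilution and incubated 16 h at 37C. Emission at 460 and 530 nm after 2 h CCF4-AM loading provided the ratio, fitted upward versus DMSO.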
Sequence of Cellular tumor antigen p53 (Homo sapiens) (P04637 whole entry, looked up): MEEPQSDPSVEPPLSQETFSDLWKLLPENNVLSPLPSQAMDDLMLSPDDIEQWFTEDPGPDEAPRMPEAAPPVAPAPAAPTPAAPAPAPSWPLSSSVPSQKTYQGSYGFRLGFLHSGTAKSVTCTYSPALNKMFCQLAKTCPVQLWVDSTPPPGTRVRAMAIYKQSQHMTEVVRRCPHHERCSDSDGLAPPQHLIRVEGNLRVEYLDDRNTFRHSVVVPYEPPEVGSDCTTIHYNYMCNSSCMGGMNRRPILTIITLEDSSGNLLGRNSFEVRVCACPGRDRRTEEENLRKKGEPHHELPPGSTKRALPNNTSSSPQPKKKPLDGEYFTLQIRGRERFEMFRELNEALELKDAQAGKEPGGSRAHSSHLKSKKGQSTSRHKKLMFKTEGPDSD

Assay [13] in a line: TOX21_p53_BLA_p3_viability: Viability Assessment in the Tox21 HCT-116 p53 Agonism Beta-lactamase Assay, Phase 3 (AID 2283593).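 Further: cells exposed to compound for 16 h before reading.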 The method, boiled down:
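HCT-116 cells (4000/well) rested 5 h at 37C, then got DMSO compounds by pin tool (217-fold dilution) for 16 h at 37C, 5% CO2. After the bla read, CellTiter-Glo was added and luminescence read at 30 min, room temperature.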

Assay [14] concerns the target Cellular tumor antigen p53 (Homo sapiens) (UniProt P04637). The assay can be described thus: TOX21_p53_BLA_p3_ratio: Tox21 HCT-116 p53 Agonism Beta-lactamase Assay, Ratio, Phase 3 (AID 2283596). Put shortly:
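HCT116 p53-bla cells (4000/well) given compound in DMSO (217-fold dilution) after 5 h, incubated 16 h at 37C. CCF4-AM substrate 2 h at room temperature; 460/530 nm emission ratio, gain fitted against DMSO.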

A short description of assay [15]: TOX21_p53_BLA_p4_viability: Viability Assessment in the Tox21 HCT-116 p53 Agonism Beta-lactamase Assay, Phase 4 (AID 2283597).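 Further: hits lower the luminescence signal meaning cytotoxicity.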 The method, boiled down:
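We seeded HCT116 p53 reporter cells at 4000/well and waited 5 h. We then added compounds in DMSO at a 217-fold dilution and incubated for 16 h. Viability was read as CellTiter-Glo luminescence after 30 min at RT.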

Assay [16] addresses Cellular tumor antigen p53 (Homo sapiens) (UniProt P04637). Put plainly: TOX21_p53_BLA_p5_ratio: Tox21 HCT-116 p53 Agonism Beta-lactamase Assay, Ratio, Phase 5 (AID 2283599). Put shortly:
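HCT-116 cells carrying a p53-inducible beta-lactamase reporter were seeded at 4000 cells/well and dosed after 5 h with compound in DMSO (217-fold dilution). After 16 h at 37C, CCF4-AM substrate was added for 2 h, and the 460/530 nm emission ratio was scored as gain-of-signal versus DMSO.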

Assay [17] in a line: TOX21_p53_BLA_p5_viability: Viability Assessment in the Tox21 HCT-116 p53 Agonism Beta-lactamase Assay, Phase 5 (AID 2283600). The method, boiled down: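 Compounds, pinned from DMSO at 217-fold dilution, were left on the cells for 16 h. The viability endpoint was ATP content measured by CellTiter-Glo luminescence, where falling signal reflects cytotoxicity.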
For assay [18], the target named is Cellular tumor antigen p53 (Homo sapiens) (UniProt P04637). The assay can be described thus: TOX21_p53_BLA_p4_ratio: Tox21 HCT-116 p53 Agonism Beta-lactamase Assay, Ratio, Phase 4 (AID 2283601). The method, boiled down: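 HCT116 cells carrying an inducible beta-lactamase reporter were plated at 4000 cells/well, rested 5 h, then exposed to compounds in DMSO (217-fold dilution) for 16 h at 37C. CCF4-AM substrate was loaded 2 h at room temperature; 460/530 nm emission ratio scored gain-of-signal versus DMSO.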

The nature of assay [19]: TOX21_p53_BLA_p2_viability: Viability Assessment in the Tox21 HCT-116 p53 Agonism Beta-lactamase Assay, Phase 2 (AID 2283591).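 Further: compound exposure lasted 16 h at 37 °C; actives lower the ATP signal meaning cytotoxicity.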 Put shortly:
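HCT-116 p53-bla cells (4000/well) rested 5 h at 37C, then received compounds in DMSO (217-fold dilution) for 16 h at 37C, 5% CO2. After the CCF4 read, CellTiter-Glo was added; ATP luminescence was read after 30 min at room temperature.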

Assay [20] is described as follows: CCTE_Simmons_CellTiterGLO_HEK293T: Viability Assessment in CCTE's Assays for Thyroperoxidase (TPO) Inhibition, Simmons Lab (AID 2283665).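 Further: cells exposed to compound for 24 h before readout; actives reduce ATP signal below DMSO vehicle meaning cytotoxicity.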 Put shortly:
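HEK293T, 10 000 cells/well, DMEM + 1% FBS; 8-pt titration 5 nM–87.5 uM [final], 0.5% DMSO; 24 hr, 37C, 5% CO2; CellTiter-Glo luminescence; n=3 biological replicates.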

SMILES strings stand for the structures. Values joined by “and” are separate entries in the source; they are usually repeats but may differ in a detail not shown here. Equal entries are not always repeated. Records with an inconclusive call do not appear. Where a structure was tested more than once in an assay, its records may differ in their call. Active and inactive are the calls of the source. How the source made its calls, unless noted: active means hit-call score of the fitted dose curve at least 0.9, where 1 is the maximum; inconclusive means response in the unintended direction; inactive means score below 0.9.

`CCCCNc1ccc(NCCCC)c2c1C(=O)c1ccccc1C2=O`: the call in assay [1], in assay [2], in assay [3], in assay [4], in assay [5] and in assay [6] was inactive. In addition, the call in assay [7], in assay [8], in assay [9] and in assay [10] was inactive.
Take `CC=C1CC2C=CC1C2` (stereo not drawn): the compound was classed as inactive in [11], in assay [10], in [12], in assay [13], in [14] and in assay [15]. Also, the outcome in assay [16], in [17] and in [18] was inactive.
As for `C1CN(SSN2CCOCC2)CCO1`, the outcome in [11], in [19], in assay [12], in [14], in assay [15] and in [16] was inactive. Further, the outcome in assay [17] and in assay [18] was inactive. Also, in assay [20], the AC50 is 88.9 µM (active).
In the case of `C1=Cc2ccccc2C1`, the call in assay [11], in assay [10], in assay [12], in assay [13], in [15] and in [17] was inactive.
In the case of `CCOC(=O)[C@H](C)O`, the result in [10] was inactive.
On to `CCCCCCCCCCCCCCCC[N+](C)(C)CC`, for which the result in assay [10] and in assay [12] was inactive. The AC50 is 37.2 µM (active) in [19]; 63.3 µM (active) in assay [12]; 65.4 µM (active) and 35.3 µM (active) in [13]; 44.5 µM (active) and 30.8 µM (active) in assay [14]; 73.7 µM (active) and 30.9 µM (active) in assay [15]; 71.2 µM (active) and 24.6 µM (active) in [16]. Further, the AC50 in [17] was 74.8 µM (active) and 18.2 µM (active); in [18], 70.4 µM (active).
As to `O=C1CCCCCCCCCCCCCCCO1`, the compound was classed as inactive in [10], in assay [19], in [12], in [13], in [14] and in assay [16]. In [18], the outcome was inactive.
In the case of `O=c1[nH]nc(-c2ccc([N+](=O)[O-])o2)o1`, the compound was classed as inactive in assay [10], in assay [19], in [12], in [13], in assay [14] and in [15]. The outcome in assay [16] and in assay [18] was inactive.
In the case of `CC(C)c1ccc2c(c1)CC[C@H]1[C@](C)(CN)CCC[C@]21C`, the AC50 is 9.98 µM (active) in assay [10]; 42.6 µM (active) in [19]; 47.1 µM (active) in assay [12]; 32.3 µM (active) in [13]; 72.5 µM (active) in assay [14]; 49.6 µM (active) in [15]. Besides, the AC50 in assay [16] was 78.5 µM (active); in assay [18] it was 85.8 µM (active).
With `COc1cc(C)ccc1C(C)C`, the outcome in [10], in assay [19], in assay [12], in assay [13], in assay [14] and in assay [16] was inactive. The outcome in assay [18] was inactive.
As to `O=S(=O)(O)CC(O)CCl` (stereo not drawn), the compound was classed as inactive in assay [10], in assay [19], in assay [12], in [13], in assay [14] and in assay [16]. The result in assay [18] was inactive.
On to `CC1(C)O[C@@H]2C[C@H]3[C@@H]4C[C@H](F)C5=CC(=O)CC[C@]5(C)[C@H]4[C@@H](O)C[C@]3(C)[C@]2(C(=O)CO)O1`, for which the outcome in assay [10], in assay [19], in assay [12], in [13], in [14] and in assay [15] was inactive. Also, the result in [16], in assay [17] and in [18] was inactive.
Consider `O=C(O)CC(C(=O)O)C(CC(=O)O)C(=O)O` (stereo not drawn), for which the result in assay [10], in [19], in [12], in assay [13], in assay [14] and in [15] was inactive. Besides, the result in assay [16], in assay [17] and in assay [18] was inactive.
For the compound `Cc1cc(C)c(C)c(C)c1`, the compound was classed as inactive in assay [10], in assay [19], in assay [12], in assay [13], in assay [14] and in assay [15]. Moreover, the outcome in assay [16] and in assay [18] was inactive.
